# High-throughput results deposited in PubChem BioAssay by Broad Institute.
# Hits are enriched below; roughly 1.8% of the tested compounds scored in any of these assays.
# PDI inh = inhibitors of human protein disulfide isomerase; P07237; PDI insulin aggregation turbidity, A650, 90 min; inhibition, % at 10 µM; 350,000 tested, 0.052% active; AID 588391;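 active = mean inhibition across replicates of 30% or more, whatever share of single replicates reach that level; inconclusive = mean inhibition below 30% while every single replicate reaches 30%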
# Target sequence (P07237 whole entry, looked up): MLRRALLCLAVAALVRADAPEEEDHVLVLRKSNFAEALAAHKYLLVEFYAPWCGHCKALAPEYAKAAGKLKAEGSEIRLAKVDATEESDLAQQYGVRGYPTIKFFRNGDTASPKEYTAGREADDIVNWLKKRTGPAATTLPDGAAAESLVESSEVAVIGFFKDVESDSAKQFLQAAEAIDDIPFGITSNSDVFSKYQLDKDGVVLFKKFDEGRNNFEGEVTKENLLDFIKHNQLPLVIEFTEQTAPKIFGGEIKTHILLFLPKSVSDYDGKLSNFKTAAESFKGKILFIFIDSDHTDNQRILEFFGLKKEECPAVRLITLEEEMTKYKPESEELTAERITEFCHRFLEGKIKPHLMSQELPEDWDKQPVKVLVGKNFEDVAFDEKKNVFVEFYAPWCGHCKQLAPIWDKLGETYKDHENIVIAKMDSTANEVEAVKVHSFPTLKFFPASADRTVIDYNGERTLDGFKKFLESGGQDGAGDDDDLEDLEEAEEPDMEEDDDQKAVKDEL
# ERp5 inh = blocks human ERp5 reductase activity on insulin | ERp5 insulin aggregation, absorbance 650 nm, 90 min | 350,000 tested, 0.05% active | Q15084 | inhibition, % at 9.99 µM;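 active = mean replicate inhibition above about 25%, with every replicate also reaching it, limit read from the data, passing the limit was not always enough; inconclusive = only one of those two criteria met; inactive = neither criterion met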
# DENV2 CPE rescue = inhibitors of DENV2 cytopathic effect; DENV2-infected cells, cytopathic effect rescue, plate reader; CPE inhibition, % at 9.99 µM; 350,000 tested, 1.7% active; in the data active = CPE inhibition above about 20%, passing the limit was not always enough; inconclusive = no clear call, values can overlap the other calls; tested in BHK-21 cells
# AF4-AF9 inh = blocks AF4 peptide binding to human AF9. AlphaScreen, biotin-AF4 peptide binding to FLAG-AF9. inhibition, % at 10 µM. P42568. 350,000 tested, 0.47% active;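 active = every replicate reaching a set inhibition limit, whatever the replicate mean, cut at about 25% in these data; inconclusive = mean inhibition reaches that limit but some replicates miss it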
# ERAP1 inh = inhibitors of human ERAP1 aminopeptidase; Q9NZ08; recombinant ERAP1, Leu-AMC fluorescence, 60 min; inhibition, % at 10.7 µM; 340,000 tested, 0.15% active; AID 652197;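 active = mean replicate inhibition of at least 30%, or all replicates individually reaching that 30% level; inactive = mean below 30% and not every replicate reaching it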
# A number is an active result; 0 = inactive; ? = inconclusive; - = no result shown; ! = not active in a repeat.
SMILES,PDI inh,ERp5 inh,DENV2 CPE rescue,AF4-AF9 inh,ERAP1 inh
C[C@@H]1CN([C@H](C)CO)C(=O)c2cc(C#CC3(O)CCCC3)cnc2O[C@@H]1CN(C)Cc1cccnc1,-,0,25.5,0,0
CCN(CC)CCCNc1nc(C)cc(COC)c1C#N,0,0,45,0,0
O=C1c2ccccc2NC(c2ccc(-c3cccc(F)c3)o2)N1O (stereo unspecified),0,0,0,0,0
C[C@@H]1CN([C@H](C)CO)C(=O)c2cc(NC(=O)Nc3ccc(C(F)(F)F)cc3)ccc2O[C@H]1CN(C)Cc1ccc(C(=O)Nc2ccccc2N)cc1,-,0,22,0,0
Cc1noc(C)c1S(=O)(=O)Nc1ccc2c(c1)C(=O)N([C@@H](C)CO)C[C@H](C)[C@H](CN(C)C(=O)CCC(F)(F)F)OCCCC[C@H](C)O2,-,0,34,0,0
N#C[C@@H]1[C@@H](c2ccccc2C2=CCCCC2)[C@@H](CO)N1S(=O)(=O)c1ccccc1,-,0,21,0,0
Cn1c(N=Nc2ccc(N3CCOCC3)cc2)[n+](C)c2ccccc21,0,0,0,58,0
O=C1C2(CCCC13COC(c1ccc(O)cc1)OC3)COC(c1ccc(O)cc1)OC2 (stereo unspecified),-,0,28,0,0
O=C(COC(=O)C1(c2ccccc2)CC1)NNC(=O)c1ccccc1,0,0,?,0,0
C[C@H](CO)N1C[C@H](C)[C@@H](CN(C)Cc2ccc(Oc3ccccc3)cc2)Oc2c(NC(=O)Nc3ccc(C(F)(F)F)cc3)cccc2C1=O,-,0,24,0,0
CC=Cc1ccc2n(c1=O)C[C@H]1[C@H](CO)[C@@H](C(=O)NCC3CCCCC3)[C@@H]2N1C(=O)CC (mixture of isomers),-,0,0,0,0
Cc1ccc(F)c([C@H]2C3C=CCC(c4ccccc4)C3C(=O)N2Cc2ccccc2)c1 (stereo partly specified),0,0,0,50,0
C[C@@H]1CCCCO[C@H](CN(C)C(=O)Nc2ccc(C(F)(F)F)cc2)[C@@H](C)CN([C@H](C)CO)C(=O)c2cc(NC(=O)C3CCCCC3)ccc2O1,-,0,0,0,0
C[C@H]1CCCCO[C@H](CN(C)C(=O)Nc2ccc(C(F)(F)F)cc2)[C@@H](C)CN([C@@H](C)CO)C(=O)c2cc(NC(=O)C3CCCCC3)ccc2O1,-,0,87.5,0,0
Cc1noc(C)c1NC(=O)N(C)C[C@@H]1Oc2ccc(NC(=O)NC(C)C)cc2C(=O)N([C@@H](C)CO)C[C@H]1C,-,0,44.8,0,0
C[C@H]1CN([C@@H](C)CO)C(=O)c2cc(C#CCN(C)C)cnc2O[C@@H]1CN(C)Cc1cccc(C(=O)O)c1,-,0,?,0,0
CC(C)OC1=CC(=O)OC(c2cccc(Cl)c2)C1 (stereo unspecified),-,0,31,-,0
COc1ccc2c3c([nH]c2c1)[C@H](CO)N(C(=O)c1cnccn1)CC31CCN(S(C)(=O)=O)CC1,-,0,68,0,0
Cc1ccc(-c2nc3ccccc3n2C(C(=O)NC(C)(C)C)C2CC2)cc1 (stereo unspecified),-,0,31,0,0
CCOc1ccc(/C=C/C(=O)Nc2ccc(C(N)=O)cc2)cc1OC,0,-,-,-,-
C[C@@H]1CN([C@H](C)CO)C(=O)c2cc(N(C)C)ccc2O[C@@H](C)CCCCO[C@@H]1CN(C)C(=O)CCC(F)(F)F,-,0,106,0,0
CN1c2ccc(-c3ccc(F)cc3)cc2[C@H]2[C@H](CCN2C(=O)c2ccc(F)cc2)[C@@H]1CO,-,0,0,0,0
C[C@@H]1CN([C@@H](C)CO)S(=O)(=O)c2ccc(C#CC3(O)CCCC3)cc2O[C@@H]1CN(C)C,-,0,0,0,0
COc1ccc(NC(=O)c2ccc(-n3cnnn3)cc2)c([N+](=O)[O-])c1,0,0,0,26.3,0
C[C@H](CO)N1C[C@H](C)[C@H](CN(C)C(=O)c2ccccn2)Oc2ncc(Br)cc2C1=O,0,?,73!,0,0
SMILES,PDI inh,ERp5 inh,DENV2 CPE rescue,AF4-AF9 inh,ERAP1 inh
C[C@@H]1CN([C@H](C)CO)C(=O)c2cc(NC(=O)c3ccncc3)ccc2O[C@@H]1CN(C)C,-,0,0,0,0
O=C(NCc1ccccn1)C1CCC(=O)N(Cc2ccc(Cl)cc2)C1 (stereo unspecified),0,0,0,0,0
C[C@@H]1CN([C@@H](C)CO)C(=O)c2cc(NC(=O)CCC(F)(F)F)ccc2O[C@@H](C)CCCCO[C@H]1CN(C)CC1CCCCC1,-,-,0,-,-
Cc1cc(C)cc(NC(=O)c2ccc([N+](=O)[O-])o2)c1,0,0,0,0,0
CO[C@@H]1CN(C)C(=O)c2ccc(NC(C)=O)cc2OC[C@H](C)N(Cc2ccccc2F)C[C@H]1C,-,0,0,0,0
COc1ccc(CNC(=O)CCC(=O)c2ccccc2)cc1,0,-,0,0,0
